# The source made the active and inactive calls.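 The calls were made as follows, unless noted: active = inhibition at or above 50% at 10 µM; inactive = inhibition below 50%.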
# Key:
# [1] = inhibitors of TNFa-induced NFkB p65 translocation, primary screen, imaging, HUVEC, MLSMR starter and 10KST1 sets (AID 438;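 active = inhibition above 20% together with a positive visual image hit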;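 also: compound added about 3h40 before a 20 min TNFalpha stimulation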;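 as to inhibition: signal is the nuclear over cytoplasmic p65 intensity ratio per well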); conditions: HUVEC TNFa-induced p65 nuclear translocation; cell count: measured here: nuclei count (cytotoxicity indicator), at 2.08 µM; inhibition: at 2 µM, stronger effect = higher value, 0% TNFa-plus-vehicle, 100% no-TNFa wells
# [2] = inhibitors of mutant huntingtin aggregation, primary screen, imaging, exon1htt(103Q)mCFP cells, high-content imaging (AID 483;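 active = visual image review flags a hit and inhibition of aggregation exceeds 20%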;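 also: compound exposure lasted 3 days before fixation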;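 as to nuclei count: percent of the per-plate median nuclei count of sample wells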); conditions: exon1htt(103Q)mCFP cell line, aggregate imaging, at 2 µM; inhibition of aggregation: stronger effect = higher value; nuclei count: measured here: cell count, toxicity
# [3] = inhibitors of E-selectin induction by TNFa, primary screen, imaging, HUVEC, immunofluorescence, MLSMR starter and 10KST1 sets (AID 487;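 active = visually confirmed hit in the image check and inhibition above 20%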;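 as to inhibition: signal is fraction of cell area covered by stained E-selectin grains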;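 as to nuclei count: 100% = median nuclei count of all wells on the same plate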); conditions: HUVEC TNFalpha-induced E-selectin immunofluorescence imaging, at 2 µM; inhibition: stronger effect = higher value; nuclei count: measured here: cell number, toxicity
# [4] = molecular target: Voltage-gated potassium channel subunit beta-2 (Rattus norvegicus) (UniProt P62483); assay: KvBeta enzyme negative modulators, primary screen, biochemical, NADPH fluorescence (AID 622;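 active = fluorescence slope higher than the sample average by over 3 SD, cut at about -0.22 in these data, passing the limit was not always enough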;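 also: slope of raw intensity against log time taken from 70 to 1610 s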); conditions: recombinant KvBeta, 4-cyanobenzaldehyde reduction, at 10 µM, stronger effect = higher value
# [5] = molecular target: Voltage-gated potassium channel subunit beta-2 (Rattus norvegicus) (UniProt P62483); assay: KvBeta positive modulators, primary screen, biochemical, NADPH fluorescence (AID 623;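 active = NADPH fluorescence slope more negative than the mean of all samples by about 3 SD, 99.7% confidence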;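 also: fluorescence intensity change per second fitted from 20 to 320 s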); conditions: Recombinant KvBeta, NADPH fluorescence decrease slope, 10 min; at 10 µM; stronger effect = lower value
# [6] = molecular target: Alpha-2C adrenergic receptor (Homo sapiens) (UniProt P18825); assay: modulators of alpha2C/GIRK thallium flux, primary screen, cell-based, HEK293 alpha2C/GIRK1/2 (AID 624;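 active = fluorescence slope after compound addition differing from the mean of all screened samples at 99.7% confidence, in either direction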;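 also: slope of fluorescence ratio to pre-addition baseline per second over 15 to 24 s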); conditions: thallium flux BTC fluorescence, at 10 µM, actives lie on both sides
# [7] = inhibitors of Sendai virus-induced IRF3 signaling, primary screen, TLR/RLR signaling modifier project, cell-based, Sendai virus stimulus, luciferase, 10K MLSCN set (AID 602276); conditions: HEK293 RL24 IRF3 luciferase reporter, at 10 µM, stronger effect = higher value;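 also: firefly luciferase from ISG56 promoter only with Renilla not read in this screen; 0% = Sendai virus plus DMSO and 100% = medium plus DMSO without virus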
# [8] = inhibitors of poly I:C-induced TLR3 signaling, primary screen, cell-based, poly I:C stimulus, luciferase, 10K MLSCN set (AID 602277;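 active = inhibition of the reporter signal at or above 50%; inactive = inhibition below 50%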); conditions: HEK293-TLR3 RL24 IRF3 luciferase reporter, at 10 µM, stronger effect = higher value
# Chain of Alpha-2C adrenergic receptor (Homo sapiens) (P18825 whole entry, looked up): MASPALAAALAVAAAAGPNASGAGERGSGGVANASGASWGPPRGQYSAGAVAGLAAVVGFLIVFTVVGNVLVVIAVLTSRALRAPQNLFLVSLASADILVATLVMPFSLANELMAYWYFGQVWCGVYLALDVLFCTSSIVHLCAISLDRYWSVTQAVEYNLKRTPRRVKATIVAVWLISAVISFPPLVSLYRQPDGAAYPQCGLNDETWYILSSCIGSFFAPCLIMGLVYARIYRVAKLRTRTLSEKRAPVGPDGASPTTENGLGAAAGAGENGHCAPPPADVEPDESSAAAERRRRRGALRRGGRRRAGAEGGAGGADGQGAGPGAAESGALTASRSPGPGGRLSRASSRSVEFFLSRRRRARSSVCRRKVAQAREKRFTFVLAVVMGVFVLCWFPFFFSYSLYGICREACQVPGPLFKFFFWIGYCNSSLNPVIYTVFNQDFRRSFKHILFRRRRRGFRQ
# Chain of Voltage-gated potassium channel subunit beta-2 (Rattus norvegicus) (P62483 whole entry, looked up): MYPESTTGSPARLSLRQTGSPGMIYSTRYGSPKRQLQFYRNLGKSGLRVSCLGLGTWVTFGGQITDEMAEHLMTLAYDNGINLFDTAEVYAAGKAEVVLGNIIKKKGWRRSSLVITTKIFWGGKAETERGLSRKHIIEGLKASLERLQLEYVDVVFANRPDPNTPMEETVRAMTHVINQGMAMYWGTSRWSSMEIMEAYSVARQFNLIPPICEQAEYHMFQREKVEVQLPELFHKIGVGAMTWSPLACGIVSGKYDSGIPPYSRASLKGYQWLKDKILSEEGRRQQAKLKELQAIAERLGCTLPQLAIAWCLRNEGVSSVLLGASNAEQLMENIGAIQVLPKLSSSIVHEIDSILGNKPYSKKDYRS
SMILES,cell count [1],inhibition [1],inhibition of aggregation [2],nuclei count [2] [%],inhibition [3],nuclei count [3] [%],fluorescence slope [4],NADPH fluorescence slope [5],slope [6],inhibition [7],inhibition [8]
Cn1c(SCC(=O)N2CCN(c3cccc(Cl)c3)CC2)nnc1-c1ccncc1,689,-5.1% (inactive),-15% (inactive),104,-92% (inactive),142,-0.373 (inactive),2.3e-06 (inactive),0.00664 (inactive),1.74% (inactive),-27.2% (inactive)
O=C(c1ccccc1F)N1CCN(Cc2cccc(Cl)c2)CC1,649,3% (inactive),10.9% (inactive),99.3,-3.6% (inactive),98.3,-0.654 (inactive),1.7e-05 (inactive),0.00876 (inactive),9.77% (inactive),10.5% (inactive)
CC1=C(C(=O)NCc2ccco2)C2(CCC(C)CC2)OC1=O (centres undefined),438,7.7% (inactive),22.4% (inactive),62.3,-20.5% (inactive),106,-0.513 (inactive),-2.5e-05 (inactive),0.00707 (inactive),23% (inactive),23.3% (inactive)
CCOC(=O)c1[nH]c(CSc2nnc(-c3ccncc3)n2CCOC)c(C(=O)OCC)c1C,368,1.1% (inactive),-5.7% (inactive),107,-89.1% (inactive),127,-0.486 (inactive),1.9e-05 (inactive),0.00635 (inactive),8.8% (inactive),11.1% (inactive)
COCCN(Cc1cc2cccc(C)c2[nH]c1=O)C(=O)c1ccccc1,298,-22.3% (inactive),3.6% (inactive),91.8,-23.9% (inactive),124,-0.372 (inactive),-5.9e-05 (inactive),0.00564 (inactive),7.15% (inactive),16.3% (inactive)
Cc1cccc(NC(=O)c2ccccc2O)c1C,497,4.9% (inactive),-10% (inactive),98.2,-5.3% (inactive),122,-0.482 (inactive),-2.8e-05 (inactive),0.00603 (inactive),-45.5% (inactive),-93.4% (inactive)
CCOC(=O)c1c(NC(=O)c2ccn(CC)n2)sc2c1CCCC2,680,-10.9% (inactive),-3.6% (inactive),97.6,-71.6% (inactive),114,-0.123 (inactive),-1.5e-06 (inactive),0.00291 (inactive),3.28% (inactive),-1.94% (inactive)
COc1ccc(C(=O)N2CCSC2=S)cc1OC,677,-19.3% (inactive),-13.4% (inactive),97.5,55.8% (inactive),82.9,-0.457 (inactive),-2.6e-05 (inactive),0.00338 (inactive),4.55% (inactive),15% (inactive)
O=C(CSc1ncnc2c1cnn2-c1ccccc1)Nc1ccccc1,316,2.4% (inactive),8.4% (inactive),106,-42% (inactive),115,-0.493 (inactive),-1.4e-05 (inactive),0.00569 (inactive),13.5% (inactive),23.8% (inactive)
O=c1[nH]c2ccc(Br)cc2c(-c2ccccc2)c1N1CCOCC1,728,-8% (inactive),-1.1% (inactive),88.6,-12% (inactive),119,-0.396 (inactive),2.9e-05 (inactive),0.00458 (inactive),-7.49% (inactive),-16.4% (inactive)
CC(C)(Oc1ccc(Cl)cc1)C(=O)NC1CCSC1=O (centres undefined),620,-7.5% (inactive),-23.8% (inactive),112,-63.4% (inactive),103,-0.502 (inactive),-2.8e-05 (inactive),0.00406 (inactive),10.9% (inactive),15.9% (inactive)
C=CCn1c(SC(C)C(=O)NC2(C#N)CCCCC2)nnc1-c1ccc(OC)cc1 (centres undefined),612,9.9% (inactive),6.2% (inactive),95,-154% (inactive),94,-0.594 (inactive),-3.3e-05 (inactive),0.00361 (inactive),22.5% (inactive),21.6% (inactive)
Cc1cc(NC(=O)CSc2nc3ccccc3n2CC(=O)N2CCCCC2)no1,722,-2% (inactive),-15% (inactive),108,-70.8% (inactive),119,-0.475 (inactive),-4.9e-05 (inactive),0.00628 (inactive),14.5% (inactive),29.1% (inactive)
O=C(CCC(=O)N1CCc2ccccc2C1)N1CCN(S(=O)(=O)c2ccccc2)CC1,361,-2.5% (inactive),-6.9% (inactive),131,-14.3% (inactive),102,-0.45 (inactive),-1.8e-05 (inactive),0.00506 (inactive),-9.4% (inactive),5.93% (inactive)
COc1ccc(CNc2oc(-c3ccccc3)nc2C#N)cc1,458,5% (inactive),-12.2% (inactive),99.5,-19.4% (inactive),67.2,-0.523 (inactive),2.8e-05 (inactive),0.00683 (inactive),-29.8% (inactive),-35.1% (inactive)
Brc1ccc(-c2csc(/N=C/N3CCOCC3)n2)cc1,531,-3.6% (inactive),-0.1% (inactive),97.4,13.5% (inactive),102,-0.521 (inactive),-8.8e-05 (inactive),0.00566 (inactive),-73.1% (inactive),-171% (inactive)
CCOC(=O)CC1=C(C(=O)OCC)C(c2ccc(C)o2)C(C#N)=C(N)O1 (centres undefined),339,-16.4% (inactive),15.3% (inactive),91.9,-46.5% (inactive),94.7,-0.625 (inactive),3.1e-06 (inactive),0.00603 (inactive),3.2% (inactive),8.99% (inactive)
O=c1c2cc(Cl)ccc2[nH]c(=S)n1Cc1ccco1,439,5.3% (inactive),13.5% (inactive),89.7,-36.1% (inactive),102,-0.597 (inactive),-4.8e-05 (inactive),0.00334 (inactive),9.24% (inactive),20.2% (inactive)
CCOC(=O)N1CCC(N2C(=O)c3ccccc3C2Nc2ccc3c(C)cc(=O)oc3c2)CC1 (centres undefined),654,2.3% (inactive),-19.4% (inactive),101,-65.6% (inactive),121,-0.0451 (active),-9.7e-08 (inactive),0.00764 (inactive),14.2% (inactive),18% (inactive)
